Laboratory results reported in publication PMC7862700, “An all-to-all approach to the identification of sequence-specific readers for epigenetic DNA modifications on cytosine”.

Experiments:
Experiment in all cases: DAPPL (digital affinity profiling via proximity ligation, sequencing); 10 mM Tris-HCl pH 7.5, 50 mM NaCl, 1 mM DTT, 4% glycerol, room temperature, 30 min; GST-TFs on glutathione beads, 16-mer random dsDNA library, 0.1% formaldehyde crosslink after washing; high values mean tight binding
[1] = target: T1, FEV (Homo sapiens, UniProt Q99581 1-238); conditions: protein: recombinant; tags: N-terminal GST; dsDNA, one strand shown
T1 sequence: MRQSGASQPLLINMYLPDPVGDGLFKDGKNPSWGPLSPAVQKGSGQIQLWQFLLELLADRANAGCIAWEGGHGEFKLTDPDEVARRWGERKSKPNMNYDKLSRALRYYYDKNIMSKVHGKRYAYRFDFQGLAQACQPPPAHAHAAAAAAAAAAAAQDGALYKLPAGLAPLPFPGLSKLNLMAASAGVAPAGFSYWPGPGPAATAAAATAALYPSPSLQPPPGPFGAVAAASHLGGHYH
How it was run: (§1)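 After expression in yeast as GST fusions, human transcription factors were bound to glutathione beads, DNA-barcoded and mixed with a tag-only sample. The pools were incubated with 200 nmole of a 16-mer random double-stranded DNA library in Tris/NaCl/DTT/glycerol buffer (30 min, room temperature), washed and crosslinked with 0.1% formaldehyde. Proximity ligation with BsaI/T4 ligase ran for 1 h at 37 °C, before PCR amplification and sequencing on an Illumina NextSeq500. Binding signal is a hexamer's read frequency for a factor divided by its frequency for the tag-only sample.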

[2] = target: ETV5 (Homo sapiens, UniProt P41161 1-510); conditions: protein: recombinant; tags: N-terminal GST; dsDNA, one strand shown
ETV5, sequence (P41161 whole entry): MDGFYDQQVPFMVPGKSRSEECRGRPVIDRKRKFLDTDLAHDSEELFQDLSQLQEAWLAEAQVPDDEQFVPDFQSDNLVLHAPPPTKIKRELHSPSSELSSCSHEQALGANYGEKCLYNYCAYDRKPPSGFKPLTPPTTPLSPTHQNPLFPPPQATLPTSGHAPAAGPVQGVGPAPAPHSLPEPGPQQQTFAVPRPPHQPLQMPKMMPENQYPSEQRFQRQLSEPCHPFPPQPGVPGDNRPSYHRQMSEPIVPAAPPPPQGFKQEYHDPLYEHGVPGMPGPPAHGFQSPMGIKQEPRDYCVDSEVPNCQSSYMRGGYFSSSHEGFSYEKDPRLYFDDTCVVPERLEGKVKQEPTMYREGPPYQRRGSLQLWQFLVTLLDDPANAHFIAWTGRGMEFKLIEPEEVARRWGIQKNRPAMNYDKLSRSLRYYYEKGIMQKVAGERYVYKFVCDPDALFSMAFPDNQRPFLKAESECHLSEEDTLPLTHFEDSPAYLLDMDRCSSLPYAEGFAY
How it was run: as §1

[3] = target: HSF1 (Homo sapiens, UniProt Q00613 1-529); conditions: protein: recombinant; tags: N-terminal GST; chain copies: 3; dsDNA, one strand shown
HSF1, sequence (Q00613 whole entry): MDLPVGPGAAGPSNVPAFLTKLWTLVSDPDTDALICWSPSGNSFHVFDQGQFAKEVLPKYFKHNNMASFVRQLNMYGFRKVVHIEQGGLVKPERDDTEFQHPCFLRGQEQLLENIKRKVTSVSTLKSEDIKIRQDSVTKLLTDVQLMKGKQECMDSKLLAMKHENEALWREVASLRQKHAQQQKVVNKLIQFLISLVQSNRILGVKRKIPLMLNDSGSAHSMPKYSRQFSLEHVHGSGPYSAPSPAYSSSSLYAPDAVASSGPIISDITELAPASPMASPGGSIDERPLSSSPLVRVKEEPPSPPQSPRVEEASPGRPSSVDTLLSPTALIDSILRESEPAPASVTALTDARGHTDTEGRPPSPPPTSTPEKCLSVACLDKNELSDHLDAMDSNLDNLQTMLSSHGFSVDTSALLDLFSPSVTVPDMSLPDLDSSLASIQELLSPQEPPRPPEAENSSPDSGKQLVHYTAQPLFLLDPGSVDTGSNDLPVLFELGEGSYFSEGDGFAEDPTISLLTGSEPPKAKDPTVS
How it was run: as §1

[4] = target: T2, SPIC (Homo sapiens, UniProt Q8N5J4 1-248); conditions: protein: recombinant; tags: N-terminal GST; dsDNA, one strand shown
T2 sequence: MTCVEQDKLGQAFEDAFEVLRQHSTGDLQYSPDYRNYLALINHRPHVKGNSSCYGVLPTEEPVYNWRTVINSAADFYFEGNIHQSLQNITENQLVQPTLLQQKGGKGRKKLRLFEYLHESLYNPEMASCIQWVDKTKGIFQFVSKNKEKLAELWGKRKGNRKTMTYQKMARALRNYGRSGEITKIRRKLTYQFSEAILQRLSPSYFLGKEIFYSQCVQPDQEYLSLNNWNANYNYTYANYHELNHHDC
How it was run: as §1

[5] = target: ELF4 (Homo sapiens, UniProt Q99607 1-663); conditions: protein: recombinant; tags: N-terminal GST; dsDNA, one strand shown
ELF4, sequence (Q99607 whole entry): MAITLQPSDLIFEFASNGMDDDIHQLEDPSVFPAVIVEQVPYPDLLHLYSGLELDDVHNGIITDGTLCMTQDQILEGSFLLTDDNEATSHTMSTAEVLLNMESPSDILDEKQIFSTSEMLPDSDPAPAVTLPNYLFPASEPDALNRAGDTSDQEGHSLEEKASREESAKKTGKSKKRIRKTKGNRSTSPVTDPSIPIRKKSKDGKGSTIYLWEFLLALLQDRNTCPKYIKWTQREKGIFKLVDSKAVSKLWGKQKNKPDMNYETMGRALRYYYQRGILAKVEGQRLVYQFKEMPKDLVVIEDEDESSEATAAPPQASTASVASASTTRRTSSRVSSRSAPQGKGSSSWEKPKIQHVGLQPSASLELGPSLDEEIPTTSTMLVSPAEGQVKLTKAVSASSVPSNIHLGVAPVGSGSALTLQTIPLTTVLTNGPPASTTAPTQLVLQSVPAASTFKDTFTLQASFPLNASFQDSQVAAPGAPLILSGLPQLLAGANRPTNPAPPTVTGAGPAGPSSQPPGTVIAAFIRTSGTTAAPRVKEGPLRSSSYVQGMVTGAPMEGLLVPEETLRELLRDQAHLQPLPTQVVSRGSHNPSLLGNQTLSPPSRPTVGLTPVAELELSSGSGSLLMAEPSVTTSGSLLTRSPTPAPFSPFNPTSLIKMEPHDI
How it was run: as §1

[6] = target: T3, ELK4 (Homo sapiens, UniProt P28324-2 1-405); conditions: protein: recombinant; tags: N-terminal GST; dsDNA, one strand shown
T3 sequence: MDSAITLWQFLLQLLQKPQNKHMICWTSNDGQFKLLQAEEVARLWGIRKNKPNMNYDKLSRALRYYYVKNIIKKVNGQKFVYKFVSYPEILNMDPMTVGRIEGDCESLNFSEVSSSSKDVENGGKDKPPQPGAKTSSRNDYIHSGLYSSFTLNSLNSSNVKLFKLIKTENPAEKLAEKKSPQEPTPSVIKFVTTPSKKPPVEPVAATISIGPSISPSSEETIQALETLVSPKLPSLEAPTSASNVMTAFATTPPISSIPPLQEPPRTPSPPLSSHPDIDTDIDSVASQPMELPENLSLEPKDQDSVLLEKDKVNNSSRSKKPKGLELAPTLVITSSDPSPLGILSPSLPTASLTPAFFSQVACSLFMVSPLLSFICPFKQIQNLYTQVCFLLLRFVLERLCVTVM
How it was run: as §1

[7] = target: T4, ETV2 (Homo sapiens, UniProt O00321 1-342); conditions: protein: recombinant; tags: N-terminal GST; dsDNA, one strand shown
T4 sequence: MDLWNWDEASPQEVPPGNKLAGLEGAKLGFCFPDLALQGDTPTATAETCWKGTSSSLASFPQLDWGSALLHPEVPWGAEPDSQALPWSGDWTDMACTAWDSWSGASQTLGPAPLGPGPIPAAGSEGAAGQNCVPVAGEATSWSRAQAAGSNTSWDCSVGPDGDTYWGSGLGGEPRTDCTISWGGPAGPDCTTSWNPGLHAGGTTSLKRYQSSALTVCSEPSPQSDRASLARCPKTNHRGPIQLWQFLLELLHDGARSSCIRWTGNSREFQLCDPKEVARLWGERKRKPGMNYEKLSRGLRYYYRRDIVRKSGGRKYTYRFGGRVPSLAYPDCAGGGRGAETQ
How it was run: as §1

[8] = target: T5, ELF3 (Homo sapiens, UniProt P78545 1-371); conditions: protein: recombinant; tags: N-terminal GST; dsDNA, one strand shown
T5 sequence: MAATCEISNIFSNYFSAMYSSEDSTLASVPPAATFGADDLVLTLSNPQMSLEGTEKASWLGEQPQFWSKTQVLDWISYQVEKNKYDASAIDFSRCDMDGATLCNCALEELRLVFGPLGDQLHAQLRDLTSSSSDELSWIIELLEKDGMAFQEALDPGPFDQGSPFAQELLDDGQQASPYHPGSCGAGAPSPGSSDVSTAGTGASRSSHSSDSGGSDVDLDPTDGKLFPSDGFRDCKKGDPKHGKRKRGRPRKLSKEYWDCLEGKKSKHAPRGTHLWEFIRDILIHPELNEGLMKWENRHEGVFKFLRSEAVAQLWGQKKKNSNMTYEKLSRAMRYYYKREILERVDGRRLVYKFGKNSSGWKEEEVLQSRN
How it was run: as §1

[9] = target: CRX (Homo sapiens, UniProt O43186 1-299); conditions: protein: recombinant; tags: N-terminal GST; dsDNA, one strand shown
CRX, sequence (O43186 whole entry): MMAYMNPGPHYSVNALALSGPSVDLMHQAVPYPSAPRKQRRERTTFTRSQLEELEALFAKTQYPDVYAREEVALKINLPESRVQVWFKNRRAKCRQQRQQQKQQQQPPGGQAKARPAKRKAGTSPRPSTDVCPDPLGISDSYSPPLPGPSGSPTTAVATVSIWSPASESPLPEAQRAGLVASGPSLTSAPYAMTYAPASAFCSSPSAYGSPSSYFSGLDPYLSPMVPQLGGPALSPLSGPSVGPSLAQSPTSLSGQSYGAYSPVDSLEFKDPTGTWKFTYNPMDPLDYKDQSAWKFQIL
How it was run: as §1

[10] = target: ETV1 (Homo sapiens, UniProt P50549 1-477); conditions: protein: recombinant; tags: N-terminal GST; dsDNA, one strand shown
ETV1, sequence (P50549 whole entry): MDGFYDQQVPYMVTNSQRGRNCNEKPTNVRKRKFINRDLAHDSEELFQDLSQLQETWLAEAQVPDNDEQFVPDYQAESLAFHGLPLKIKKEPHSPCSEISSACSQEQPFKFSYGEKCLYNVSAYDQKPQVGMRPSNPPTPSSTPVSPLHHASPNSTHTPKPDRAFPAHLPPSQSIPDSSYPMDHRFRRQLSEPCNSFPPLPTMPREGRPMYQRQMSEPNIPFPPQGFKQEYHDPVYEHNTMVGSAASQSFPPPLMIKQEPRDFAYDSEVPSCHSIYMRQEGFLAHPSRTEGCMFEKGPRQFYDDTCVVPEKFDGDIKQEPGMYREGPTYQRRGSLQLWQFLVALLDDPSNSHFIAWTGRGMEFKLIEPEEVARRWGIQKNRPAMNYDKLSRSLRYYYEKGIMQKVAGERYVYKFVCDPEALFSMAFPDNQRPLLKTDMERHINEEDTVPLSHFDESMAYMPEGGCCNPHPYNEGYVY
How it was run: as §1

[11] = target: T6, ERF (Homo sapiens, UniProt P50548 1-548); conditions: protein: recombinant; tags: N-terminal GST; dsDNA, one strand shown
T6 sequence: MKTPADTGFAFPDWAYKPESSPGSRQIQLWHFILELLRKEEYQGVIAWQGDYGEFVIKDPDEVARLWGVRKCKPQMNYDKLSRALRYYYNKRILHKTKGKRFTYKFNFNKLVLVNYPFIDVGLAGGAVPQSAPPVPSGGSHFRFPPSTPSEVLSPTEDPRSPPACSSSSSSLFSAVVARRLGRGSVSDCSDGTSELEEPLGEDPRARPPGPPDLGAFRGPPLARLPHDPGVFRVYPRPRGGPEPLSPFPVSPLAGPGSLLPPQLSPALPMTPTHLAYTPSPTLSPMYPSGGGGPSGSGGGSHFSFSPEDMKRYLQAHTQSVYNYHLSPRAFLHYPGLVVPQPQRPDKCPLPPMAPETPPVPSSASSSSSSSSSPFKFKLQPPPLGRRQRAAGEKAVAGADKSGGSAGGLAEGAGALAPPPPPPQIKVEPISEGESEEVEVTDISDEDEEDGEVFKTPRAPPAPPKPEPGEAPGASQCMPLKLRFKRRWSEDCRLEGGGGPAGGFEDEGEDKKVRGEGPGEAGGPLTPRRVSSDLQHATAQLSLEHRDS
How it was run: as §1

[12] = target: T7, ETV3L (Homo sapiens, UniProt Q6ZN32 1-361); conditions: protein: recombinant; tags: N-terminal GST; dsDNA, one strand shown
T7 sequence: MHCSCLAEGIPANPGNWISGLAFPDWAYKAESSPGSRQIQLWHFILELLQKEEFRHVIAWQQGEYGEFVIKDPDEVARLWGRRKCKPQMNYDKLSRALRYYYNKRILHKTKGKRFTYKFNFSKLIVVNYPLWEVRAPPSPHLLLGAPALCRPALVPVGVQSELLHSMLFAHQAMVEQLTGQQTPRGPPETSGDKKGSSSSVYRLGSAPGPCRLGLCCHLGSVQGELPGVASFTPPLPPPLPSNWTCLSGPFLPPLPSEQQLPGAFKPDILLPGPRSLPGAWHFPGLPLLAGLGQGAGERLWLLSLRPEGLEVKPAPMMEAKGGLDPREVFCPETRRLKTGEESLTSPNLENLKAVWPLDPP
How it was run: as §1

[13] = target: T8, ETS2 (Homo sapiens, UniProt P15036 1-469); conditions: protein: recombinant; tags: N-terminal GST; dsDNA, one strand shown
T8 sequence: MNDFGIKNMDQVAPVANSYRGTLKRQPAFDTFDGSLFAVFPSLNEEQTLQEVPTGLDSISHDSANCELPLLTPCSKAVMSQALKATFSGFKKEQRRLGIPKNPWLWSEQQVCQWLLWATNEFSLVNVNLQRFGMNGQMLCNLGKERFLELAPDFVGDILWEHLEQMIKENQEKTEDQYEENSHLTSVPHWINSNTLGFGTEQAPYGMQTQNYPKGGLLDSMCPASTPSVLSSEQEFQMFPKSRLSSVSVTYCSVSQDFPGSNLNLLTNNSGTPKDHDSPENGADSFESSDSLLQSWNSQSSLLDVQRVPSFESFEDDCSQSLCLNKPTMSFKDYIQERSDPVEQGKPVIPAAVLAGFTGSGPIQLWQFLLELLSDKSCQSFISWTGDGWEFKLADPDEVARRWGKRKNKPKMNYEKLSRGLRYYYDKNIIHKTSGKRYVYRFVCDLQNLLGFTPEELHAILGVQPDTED
How it was run: as §1

[14] = target: T9, SPDEF (Homo sapiens, UniProt O95238 1-335); conditions: protein: recombinant; tags: N-terminal GST; dsDNA, one strand shown
T9 sequence: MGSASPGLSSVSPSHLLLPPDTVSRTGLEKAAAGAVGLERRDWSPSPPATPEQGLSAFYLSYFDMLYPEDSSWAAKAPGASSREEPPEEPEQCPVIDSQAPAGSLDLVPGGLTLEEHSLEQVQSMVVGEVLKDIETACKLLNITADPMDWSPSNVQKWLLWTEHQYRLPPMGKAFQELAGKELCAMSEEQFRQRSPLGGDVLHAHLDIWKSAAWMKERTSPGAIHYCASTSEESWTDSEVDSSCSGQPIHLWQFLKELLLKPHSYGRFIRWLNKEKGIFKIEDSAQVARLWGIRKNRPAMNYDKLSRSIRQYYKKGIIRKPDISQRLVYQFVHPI
How it was run: as §1

[15] = target: T10, ETV7 (Homo sapiens, UniProt Q9Y603 1-341); conditions: protein: recombinant; tags: N-terminal GST; dsDNA, one strand shown
T10 sequence: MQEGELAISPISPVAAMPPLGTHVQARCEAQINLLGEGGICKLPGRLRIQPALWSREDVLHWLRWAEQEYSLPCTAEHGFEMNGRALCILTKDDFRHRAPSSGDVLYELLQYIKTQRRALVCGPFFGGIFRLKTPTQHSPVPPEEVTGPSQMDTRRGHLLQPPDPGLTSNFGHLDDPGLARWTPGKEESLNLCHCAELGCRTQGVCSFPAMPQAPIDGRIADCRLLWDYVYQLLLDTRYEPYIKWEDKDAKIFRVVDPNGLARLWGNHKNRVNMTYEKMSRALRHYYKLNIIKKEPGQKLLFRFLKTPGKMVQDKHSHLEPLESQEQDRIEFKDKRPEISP
How it was run: as §1

[16] = target: T11, ELF5 (Homo sapiens, UniProt Q9UKW6-2 1-255); conditions: protein: recombinant; tags: N-terminal GST; dsDNA, one strand shown
T11 sequence: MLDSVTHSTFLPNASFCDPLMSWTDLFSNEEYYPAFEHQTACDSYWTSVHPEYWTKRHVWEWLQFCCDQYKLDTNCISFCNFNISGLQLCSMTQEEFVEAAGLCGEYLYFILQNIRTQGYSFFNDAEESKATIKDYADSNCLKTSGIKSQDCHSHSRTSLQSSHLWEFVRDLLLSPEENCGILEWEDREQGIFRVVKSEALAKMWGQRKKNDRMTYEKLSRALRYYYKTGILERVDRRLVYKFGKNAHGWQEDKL
How it was run: as §1

[17] = target: T12, ETV3 (Homo sapiens, UniProt P41162-2 1-143); conditions: protein: recombinant; tags: N-terminal GST; dsDNA, one strand shown
T12 sequence: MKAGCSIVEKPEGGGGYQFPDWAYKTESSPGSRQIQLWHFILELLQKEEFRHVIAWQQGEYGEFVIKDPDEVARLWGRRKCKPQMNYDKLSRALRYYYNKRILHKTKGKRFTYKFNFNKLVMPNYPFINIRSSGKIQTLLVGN
How it was run: as §1

[18] = target: ETV6 (Homo sapiens, UniProt P41212 1-452); conditions: protein: recombinant; tags: N-terminal GST; dsDNA, one strand shown
ETV6, sequence (P41212 whole entry): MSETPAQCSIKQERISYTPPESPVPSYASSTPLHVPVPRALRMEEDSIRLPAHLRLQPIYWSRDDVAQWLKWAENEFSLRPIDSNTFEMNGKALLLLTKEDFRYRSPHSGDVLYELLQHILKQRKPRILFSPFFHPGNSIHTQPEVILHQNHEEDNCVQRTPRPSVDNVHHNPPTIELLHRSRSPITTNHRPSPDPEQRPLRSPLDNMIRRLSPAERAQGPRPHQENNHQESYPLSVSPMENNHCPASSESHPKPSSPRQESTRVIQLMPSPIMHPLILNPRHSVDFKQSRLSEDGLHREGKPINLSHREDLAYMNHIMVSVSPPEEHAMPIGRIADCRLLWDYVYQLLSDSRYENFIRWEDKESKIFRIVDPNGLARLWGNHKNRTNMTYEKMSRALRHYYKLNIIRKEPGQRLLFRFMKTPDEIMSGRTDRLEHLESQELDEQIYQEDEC
How it was run: as §1

## CTGTTT
[1]
  binding signal: 1.41 fold enrichment (6-mer frequency, TF over GST control)
[2]
  binding signal: 1.42 fold enrichment (6-mer frequency, TF over GST control)
[3]
  binding signal: 1.13 fold enrichment (6-mer frequency, TF over GST control)
[4]
  binding signal: 1.31 fold enrichment (6-mer frequency, TF over GST control)
[5]
  binding signal: 1.38 fold enrichment (6-mer frequency, TF over GST control)
[6]
  binding signal: 1.29 fold enrichment (6-mer frequency, TF over GST control)
[7]
  binding signal: 1.4 fold enrichment (6-mer frequency, TF over GST control)
[8]
  binding signal: 1.14 fold enrichment (6-mer frequency, TF over GST control)
[9]
  binding signal: 1.08 fold enrichment (6-mer frequency, TF over GST control)
[10]
  binding signal: 1.5 fold enrichment (6-mer frequency, TF over GST control)
[11]
  binding signal: 1.37 fold enrichment (6-mer frequency, TF over GST control)
[12]
  binding signal: 1.49 fold enrichment (6-mer frequency, TF over GST control)
[13]
  binding signal: 1.45 fold enrichment (6-mer frequency, TF over GST control)
[14]
  binding signal: 1.42 fold enrichment (6-mer frequency, TF over GST control)
[15]
  binding signal: 1.38 fold enrichment (6-mer frequency, TF over GST control)
[16]
  binding signal: 1.62 fold enrichment (6-mer frequency, TF over GST control)
[17]
  binding signal: 1.36 fold enrichment (6-mer frequency, TF over GST control)
[18]
  binding signal: 1.49 fold enrichment (6-mer frequency, TF over GST control)
